Sampled rows, rich in hits. Any-hit rate of the full collection: about 27%.
CYP2C9 inhib: blockers of cytochrome P450 2C9 activity – biochemical, luminescence, ADME assay, primary screen; 96,000 compounds, 20% hits; CYP2C9 Supersomes, luciferin-H conversion; inhibition, % at 5 µM; AID 777, 2007; P11712;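 active = blocking of liver enzyme CYP2C9 beyond about 50% at 5 µM, limit read from the data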
Target sequence (P11712 whole entry, looked up): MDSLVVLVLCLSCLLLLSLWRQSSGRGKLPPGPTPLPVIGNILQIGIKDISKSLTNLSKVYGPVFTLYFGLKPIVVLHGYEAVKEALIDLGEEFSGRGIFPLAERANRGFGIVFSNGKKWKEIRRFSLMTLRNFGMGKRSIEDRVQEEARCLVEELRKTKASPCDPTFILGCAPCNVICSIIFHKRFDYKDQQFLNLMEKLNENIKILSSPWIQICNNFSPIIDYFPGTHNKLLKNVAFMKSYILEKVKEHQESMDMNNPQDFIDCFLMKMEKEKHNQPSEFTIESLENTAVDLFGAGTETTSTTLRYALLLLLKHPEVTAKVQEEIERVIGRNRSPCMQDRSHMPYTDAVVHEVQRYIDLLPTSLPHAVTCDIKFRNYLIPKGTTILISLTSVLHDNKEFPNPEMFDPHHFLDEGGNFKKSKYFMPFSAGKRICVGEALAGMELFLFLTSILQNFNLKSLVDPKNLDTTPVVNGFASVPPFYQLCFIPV
CYP2C19 act: human CYP2C19 activators, primary screen, biochemical, luminescence. Cytochrome P450 2C19 (Homo sapiens), P33261. recombinant CYP2C19, luciferin-H EGE luminescence; active compounds read high; 0 = fully inhibited enzyme, 1 = untreated enzyme. activation factor at 5 µM. 96,000 tested, under 10 active. AID 1025, 2008;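 active = activation factor of at least 2 at 5 µM in the primary screen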;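 note: 0 = wells with 2.5 mM tranylcypromine and 1 = vehicle-only wells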
Cav32 inh: Cav3.2 calcium influx blockers – cell-based, Fluo-4 calcium fluorescence, FDSS, MLSMR library, primary screen. Voltage-dependent T-type calcium channel subunit alpha-1H (Homo sapiens), O95180. Cav3.2-expressing cells; active compounds read low. B-score at 10 µM. 100,000 compounds, 4% hits. AID 449739, 2010;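 active = single-dose well whose peak fluorescence ratio is a statistical outlier from its plate by either plate-standardised score or position-corrected B-score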
CYP2C19 inh: blockers of cytochrome P450 2C19 activity – biochemical, luminescence, ADME assay, primary screen; P33261; 96,000 compounds, 21% hits; inhibition, % at 5 µM; CYP2C19 Supersomes, luciferin-H EGE luminescence, 30 min;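 active = CYP2C19 inhibition above a set limit at 5 µM in the primary screen, cut at about 50% in these data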;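 note: plate controls were negative control wells for no effect and 2.5 mM tranylcypromine positive control for full effect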
CYP2C9 act: human CYP2C9 activators, primary screen, biochemical, luminescence. recombinant CYP2C9, luciferin-H conversion; active compounds read high; factor 1 = untreated enzyme, 0 = blocked. AID 1024, 2008. activation factor at 5 µM. 96,000 compounds, 1.4% hits. Cytochrome P450 2C9 (Homo sapiens), P11712;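 active = activation factor of 2 or more for CYP2C9 at a 5 µM dose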;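 note: 0 = sulfaphenazole-blocked wells and 1 = vehicle-only wells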
* = called active by the depositor; . = not tested or not shown.

SMILES | CYP2C9 inhib | CYP2C19 act | Cav32 inh | CYP2C19 inh | CYP2C9 act
CC1CCCN(C(=O)COC(=O)c2ccc[nH]c2=O)C1 (stereo not drawn) | 0 | 0.9 | 0.33 | 8 | 1
O=C(CCNS(=O)(=O)c1ccc2c(c1)CCC(=O)N2)NCc1ccc2c(c1)OCO2 | 41 | 1 | 0.63 | 0 | 0.6
COc1ccc(S(=O)(=O)N2CC3CCCN3c3ccc(C(F)(F)F)cc32)cc1 (stereo not drawn) | 32 | 0.3 | -0.22 | 73* | 0.7
Cc1ccc(CN(Cc2cc3cc4c(cc3[nH]c2=O)OCCO4)Cc2nnnn2Cc2ccco2)cc1 | 96* | 0.1 | -3.2 | 88* | 0
COCCNCCCCOc1c(Cl)cc(C)cc1Br | -8 | 0.8 | 1.3 | 17 | 1.1
Cc1nn(-c2ccc(F)cc2)c2nc(N)c(C#N)c(-c3cccs3)c12 | 8 | 1.1 | 0.25 | -12 | 0.9
CCc1cc2c(SCC(=O)c3ccc(Cl)s3)ncnc2s1 | 82* | 0.2 | 0.15 | 82* | 0.2
CCCCCc1nnc(NC(=O)C(=O)OCC)s1 | 14 | 1.1 | -0.013 | -14 | 0.9
CC1(C)C(=O)Nc2ccccc2N1C(=O)COc1ccc(S(=O)(=O)N2CCOCC2)cc1Cl | 66* | 0.6 | -0.015 | 42 | 0.3
CCOC(=O)c1cccc(S(=O)(=O)N(CCO)Cc2cc3cc(OC)c(OC)cc3[nH]c2=O)c1 | 2 | 1 | 1.1 | 3 | 1
O=C(COc1ccc(S(=O)(=O)NC2CCCCC2)cc1Cl)NCc1cccnc1 | 98* | 0.5 | 0.61 | 50 | 0
Cc1cc(Cl)c(OCCN2C(=O)NC(C)(C)C2=O)c(Br)c1 | 14 | 0 | 1.1 | 98* | 0.9
COc1ccc(S(=O)(=O)Nc2ccc(Oc3ncccn3)c(Cl)c2)cc1 | 98* | 0 | -1 | 100* | 0
O=C(CSc1nnc2scc(-c3ccccc3)n12)N1CCN(Cc2ccccc2)CC1 | 49 | 0.6 | -1.3 | 41 | 0.5
O=C(NCc1ccccc1)C1CCN(C(=O)NCc2ccccc2)CC1 | 3 | 1.1 | 0.02 | -7 | 1
O=C(Cc1ccccc1)NC1CCN(S(=O)(=O)c2cccc(F)c2)CC1 | 9 | 0.3 | 1.2 | 73* | 0.9
Nc1c(C(=O)c2ccccc2)oc2ccc(Br)cc12 | 49 | 0.3 | -0.8 | 70* | 0.5
CCCc1sc(N)nc1-c1ccc(C)cc1 | . | . | -1 | . | .
COc1ccccc1C(=O)NC(CCSC)C(=O)OCC(=O)NC(=O)NCc1ccco1 (stereo not drawn) | 97* | 0.8 | 0.42 | 18 | 0
CCCOc1cc2c(C#N)c(N3CCCC3)nc(N)c2c(N)n1 | . | . | 0.66 | . | .
COc1cccc(C(N)=O)c1 | . | . | -0.3 | . | .
Cc1[nH]c2ccccc2c1C(c1ccccn1)N1CCC(C)CC1 (stereo not drawn) | -14 | 0.5 | 1.7 | 50 | 1.1
O=C(c1ccco1)N1CCN=C1SCc1ccccc1Cl | -155 | 0.8 | -1.2 | 21 | 2.6*
c1ccc(CSc2nnc(-c3cccnc3)o2)cc1 | . | . | -1.1 | . | .
COc1ccccc1-c1cc(C(=O)N2CCN(c3ccc(F)cc3)CC2)no1 | -41 | 1 | -0.54 | 2 | 1.4
SMILES | CYP2C9 inhib | CYP2C19 act | Cav32 inh | CYP2C19 inh | CYP2C9 act
Cc1ccc(NC(=O)N2CCN(c3ccccn3)CC2)cc1 | 8 | 0.9 | 0.43 | 13 | 0.9
CCOC(=O)CN1C(=O)C(O)(CC(=O)c2ccco2)c2ccccc21 (stereo not drawn) | -9 | 0.8 | 0.52 | 20 | 1.1
COc1ccc(F)cc1CN1CCN(c2cc(C)nc3c4c(C)cc(C)nc4nn23)CC1 | 4 | 0.9 | -7.8* | 7 | 1
CC(Oc1ccc(-c2ccccc2)c(F)c1)c1ccn(S(=O)(=O)c2ccc(Br)cc2)n1 (stereo not drawn) | 71* | 0.4 | -2.8 | 58* | 0.3
CCOC(=O)c1c(C)oc2ccc(OCC(=O)C(C)(C)C)cc12 | 72* | 0.3 | -1.7 | 65* | 0.3
CCCN1C(=O)c2ccc(C(=O)NC3CCCCC3)cc2C1=O | 11 | 1 | -1.1 | -2 | 0.9
CN(c1ccccc1C(=O)Nc1cccc(Cl)c1Cl)S(C)(=O)=O | 28 | 0.4 | 1 | 65* | 0.7
COc1cc(NS(=O)(=O)c2cccc3nsnc23)c(C(=O)O)cc1OC | 31 | 1.2 | -0.2 | -16 | 0.7

Assay outcomes from PubChem BioAssay.
